The supplement of paper PMC6992640

What follows are compounds tested on WHIM30 (cells of a triple-negative basal-like breast cancer xenograft) (assay: cell viability of combination (% of vehicle); higher = less cytotoxic). Conditions: 1 µM; 72 h; partner dose: 10 nM.
Method: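 PDX cells were treated for 72 h with each drug at 1 µM plus carfilzomib (10 nM; 100 nM for WHIM2). Luciferase viability is expressed as percent of vehicle.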

| Compound | cell viability of combination |
| --- | --- |
| O=C(O)c1cc(O)c(O)c(O)c1 [Gallic acid] + CC(C)C[C@H](NC(=O)[C@H](CCc1ccccc1)NC(=O)CN1CCOCC1)C(=O)N[C@@H](Cc1ccccc1)C(=O)N[C@@H](CC(C)C)C(=O)[C@@]1(C)CO1 [Carfilzomib] | 16.3 |
| CC(O)C(=O)O.CCOc1ccc2nc3cc(N)ccc3c(N)c2c1.O [Ethacridine lactate monohydrate] + CC(C)C[C@H](NC(=O)[C@H](CCc1ccccc1)NC(=O)CN1CCOCC1)C(=O)N[C@@H](Cc1ccccc1)C(=O)N[C@@H](CC(C)C)C(=O)[C@@]1(C)CO1 [Carfilzomib] | 15.2 |
| Cl.Clc1ccccc1CN1CCc2sccc2C1 [Ticlopidine HCl] + CC(C)C[C@H](NC(=O)[C@H](CCc1ccccc1)NC(=O)CN1CCOCC1)C(=O)N[C@@H](Cc1ccccc1)C(=O)N[C@@H](CC(C)C)C(=O)[C@@]1(C)CO1 [Carfilzomib] | 16 |
| COc1cc(C(=O)O)ccc1NC(=O)C1NC(CC(C)(C)C)C(C#N)(c2ccc(Cl)cc2F)C1c1cccc(Cl)c1F (stereo not given) + CC(C)C[C@H](NC(=O)[C@H](CCc1ccccc1)NC(=O)CN1CCOCC1)C(=O)N[C@@H](Cc1ccccc1)C(=O)N[C@@H](CC(C)C)C(=O)[C@@]1(C)CO1 [Carfilzomib] | 23.5 |
| C=C(c1ccc(C(=O)O)cc1)c1cc2c(cc1C)C(C)(C)CCC2(C)C [Bexarotene] + CC(C)C[C@H](NC(=O)[C@H](CCc1ccccc1)NC(=O)CN1CCOCC1)C(=O)N[C@@H](Cc1ccccc1)C(=O)N[C@@H](CC(C)C)C(=O)[C@@]1(C)CO1 [Carfilzomib] | 25.7 |
| CNC(=O)c1cc(Oc2ccc(NC(=O)Nc3ccc(Cl)c(C(F)(F)F)c3)c(F)c2)ccn1 [Regorafenib] + CC(C)C[C@H](NC(=O)[C@H](CCc1ccccc1)NC(=O)CN1CCOCC1)C(=O)N[C@@H](Cc1ccccc1)C(=O)N[C@@H](CC(C)C)C(=O)[C@@]1(C)CO1 [Carfilzomib] | 22.4 |
| CC(C)CC(NC(=O)C(NC(=O)c1cccc(-c2ccccc2)n1)C(C)O)B(O)O (stereo not given) + CC(C)C[C@H](NC(=O)[C@H](CCc1ccccc1)NC(=O)CN1CCOCC1)C(=O)N[C@@H](Cc1ccccc1)C(=O)N[C@@H](CC(C)C)C(=O)[C@@]1(C)CO1 [Carfilzomib] | 8.71 |
| CC(C)C(=O)OCC(=O)[C@@]12O[C@H](C3CCCCC3)O[C@@H]1C[C@H]1[C@@H]3CCC4=CC(=O)C=C[C@]4(C)[C@H]3[C@@H](O)C[C@@]12C [Ciclesonide] + CC(C)C[C@H](NC(=O)[C@H](CCc1ccccc1)NC(=O)CN1CCOCC1)C(=O)N[C@@H](Cc1ccccc1)C(=O)N[C@@H](CC(C)C)C(=O)[C@@]1(C)CO1 [Carfilzomib] | 31.2 |
| CCN1CCN(Cc2ccc(Nc3ncc(F)c(-c4cc(F)c5nc(C)n(C(C)C)c5c4)n3)nc2)CC1.CS(=O)(=O)O + CC(C)C[C@H](NC(=O)[C@H](CCc1ccccc1)NC(=O)CN1CCOCC1)C(=O)N[C@@H](Cc1ccccc1)C(=O)N[C@@H](CC(C)C)C(=O)[C@@]1(C)CO1 [Carfilzomib] | 23.6 |
| COc1cc(Nc2c(C#N)cnc3cc(OCCCN4CCN(C)CC4)c(OC)cc23)c(Cl)cc1Cl [Bosutinib (SKI-606)] + CC(C)C[C@H](NC(=O)[C@H](CCc1ccccc1)NC(=O)CN1CCOCC1)C(=O)N[C@@H](Cc1ccccc1)C(=O)N[C@@H](CC(C)C)C(=O)[C@@]1(C)CO1 [Carfilzomib] | 20.9 |
| COc1ccc2cc1Oc1ccc(cc1)CC1c3c(cc4c(c3Oc3cc5c(cc3OC)CCN(C)C5C2)OCO4)CCN1C (stereo not given) [Cepharanthine] + CC(C)C[C@H](NC(=O)[C@H](CCc1ccccc1)NC(=O)CN1CCOCC1)C(=O)N[C@@H](Cc1ccccc1)C(=O)N[C@@H](CC(C)C)C(=O)[C@@]1(C)CO1 [Carfilzomib] | 9.41 |
| CCOc1nc2cccc(C(=O)OC(C)OC(=O)OC3CCCCC3)c2n1Cc1ccc(-c2ccccc2-c2nn[nH]n2)cc1 (stereo not given) [Candesartan Cilexetil] + CC(C)C[C@H](NC(=O)[C@H](CCc1ccccc1)NC(=O)CN1CCOCC1)C(=O)N[C@@H](Cc1ccccc1)C(=O)N[C@@H](CC(C)C)C(=O)[C@@]1(C)CO1 [Carfilzomib] | 18.9 |
| Cc1nc(Nc2ncc(C(=O)Nc3c(C)cccc3Cl)s2)cc(N2CCN(CCO)CC2)n1 + CC(C)C[C@H](NC(=O)[C@H](CCc1ccccc1)NC(=O)CN1CCOCC1)C(=O)N[C@@H](Cc1ccccc1)C(=O)N[C@@H](CC(C)C)C(=O)[C@@]1(C)CO1 [Carfilzomib] | 26.6 |
| Cl.Cl.O=C1c2c(O)ccc(O)c2C(=O)c2c(NCCNCCO)ccc(NCCNCCO)c21 [Mitoxantrone HCl] + CC(C)C[C@H](NC(=O)[C@H](CCc1ccccc1)NC(=O)CN1CCOCC1)C(=O)N[C@@H](Cc1ccccc1)C(=O)N[C@@H](CC(C)C)C(=O)[C@@]1(C)CO1 [Carfilzomib] | 5.21 |
| CNC(=O)c1cc(Oc2ccc(NC(=O)Nc3ccc(Cl)c(C(F)(F)F)c3)cc2)ccn1.Cc1ccc(S(=O)(=O)O)cc1 [Sorafenib Tosylate] + CC(C)C[C@H](NC(=O)[C@H](CCc1ccccc1)NC(=O)CN1CCOCC1)C(=O)N[C@@H](Cc1ccccc1)C(=O)N[C@@H](CC(C)C)C(=O)[C@@]1(C)CO1 [Carfilzomib] | 19.5 |
| Br.Cc1ccc(Sc2ccccc2N2CCNCC2)c(C)c1 + CC(C)C[C@H](NC(=O)[C@H](CCc1ccccc1)NC(=O)CN1CCOCC1)C(=O)N[C@@H](Cc1ccccc1)C(=O)N[C@@H](CC(C)C)C(=O)[C@@]1(C)CO1 [Carfilzomib] | 15.7 |
| Cc1cn(-c2cc(NC(=O)c3ccc(C)c(Nc4nccc(-c5cccnc5)n4)c3)cc(C(F)(F)F)c2)cn1 [Nilotinib(AMN-107)] + CC(C)C[C@H](NC(=O)[C@H](CCc1ccccc1)NC(=O)CN1CCOCC1)C(=O)N[C@@H](Cc1ccccc1)C(=O)N[C@@H](CC(C)C)C(=O)[C@@]1(C)CO1 [Carfilzomib] | 22.2 |
| CCN(CC)CCNC(=O)c1c(C)[nH]c(C=C2C(=O)Nc3ccc(F)cc32)c1C [Sunitinib] + CC(C)C[C@H](NC(=O)[C@H](CCc1ccccc1)NC(=O)CN1CCOCC1)C(=O)N[C@@H](Cc1ccccc1)C(=O)N[C@@H](CC(C)C)C(=O)[C@@]1(C)CO1 [Carfilzomib] | 33.2 |
| CC1=CC(=O)c2ccccc2C1=O [Menadione] + CC(C)C[C@H](NC(=O)[C@H](CCc1ccccc1)NC(=O)CN1CCOCC1)C(=O)N[C@@H](Cc1ccccc1)C(=O)N[C@@H](CC(C)C)C(=O)[C@@]1(C)CO1 [Carfilzomib] | 21.4 |
| CO[C@@]12[C@H](COC(N)=O)C3=C(C(=O)C(C)=C(N)C3=O)N1C[C@@H]1N[C@@H]12 [Mitomycin C] + CC(C)C[C@H](NC(=O)[C@H](CCc1ccccc1)NC(=O)CN1CCOCC1)C(=O)N[C@@H](Cc1ccccc1)C(=O)N[C@@H](CC(C)C)C(=O)[C@@]1(C)CO1 [Carfilzomib] | 23.5 |
